Data from the supplement of paper PMC7595190.
A number with no mark means an inactive call.

Columns and labels:
Assay in all cases: CellTox Green cytotoxicity fluorescence relative to DMSO vehicle (fold of vehicle RFU); higher = more cell death (loss of membrane integrity), active = 2 or more
[1] = test system: CMK
Procedure, shortened: (§1)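 In 96-well black optical-bottom plates, MV4-11, CMK and Kasumi-1 cells were seeded at 4.0 × 10^4 cells per well together with CellTox Green reagent. Each well then received one compound from the Selleckchem apoptosis library, diluted in DMSO, at final 0.01, 0.1 or 1 µM, the vehicle being 0.1% DMSO. Incubation was at 37 °C under 5% CO2, with fluorescence measured (Ex 485 nm, Em 520 nm) at 24, 48 and 72 h. Cytotoxicity, which reflects loss of membrane integrity, is the fluorescence expressed as fold of the DMSO vehicle.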

[2] = test system: Kasumi-1
Procedure, shortened: as §1

[3] = test system: MV4-11
Procedure, shortened: as §1

| SMILES | CellTox Green cytotoxicity fluorescence ([1]; 0.01 µM, 24 h) | CellTox Green cytotoxicity fluorescence ([1]; 0.01 µM, 48 h) | CellTox Green cytotoxicity fluorescence ([1]; 0.01 µM, 72 h) | CellTox Green cytotoxicity fluorescence ([1]; 0.1 µM, 24 h) | CellTox Green cytotoxicity fluorescence ([1]; 0.1 µM, 48 h) | CellTox Green cytotoxicity fluorescence ([1]; 0.1 µM, 72 h) | CellTox Green cytotoxicity fluorescence ([1]; 1 µM, 24 h) | CellTox Green cytotoxicity fluorescence ([1]; 1 µM, 48 h) | CellTox Green cytotoxicity fluorescence ([1]; 1 µM, 72 h) | CellTox Green cytotoxicity fluorescence ([2]; 0.01 µM, 24 h) | CellTox Green cytotoxicity fluorescence ([2]; 0.01 µM, 48 h) | CellTox Green cytotoxicity fluorescence ([2]; 0.01 µM, 72 h) | CellTox Green cytotoxicity fluorescence ([2]; 0.1 µM, 24 h) | CellTox Green cytotoxicity fluorescence ([2]; 0.1 µM, 48 h) | CellTox Green cytotoxicity fluorescence ([2]; 0.1 µM, 72 h) | CellTox Green cytotoxicity fluorescence ([2]; 1 µM, 24 h) | CellTox Green cytotoxicity fluorescence ([2]; 1 µM, 48 h) | CellTox Green cytotoxicity fluorescence ([2]; 1 µM, 72 h) | CellTox Green cytotoxicity fluorescence ([3]; 0.01 µM, 24 h) | CellTox Green cytotoxicity fluorescence ([3]; 0.01 µM, 48 h) | CellTox Green cytotoxicity fluorescence ([3]; 0.01 µM, 72 h) | CellTox Green cytotoxicity fluorescence ([3]; 0.1 µM, 24 h) | CellTox Green cytotoxicity fluorescence ([3]; 0.1 µM, 48 h) | CellTox Green cytotoxicity fluorescence ([3]; 0.1 µM, 72 h) | CellTox Green cytotoxicity fluorescence ([3]; 1 µM, 24 h) | CellTox Green cytotoxicity fluorescence ([3]; 1 µM, 48 h) | CellTox Green cytotoxicity fluorescence ([3]; 1 µM, 72 h) |
| --- | --- | --- | --- | --- | --- | --- | --- | --- | --- | --- | --- | --- | --- | --- | --- | --- | --- | --- | --- | --- | --- | --- | --- | --- | --- | --- | --- |
| CC[C@@]1(O)C(=O)OCc2c1cc1n(c2=O)Cc2cc3cc(O)ccc3nc2-1 [(S)-10-Hydroxycamptothecin] | 0.964 | 1.06 | 1.19 | 1.56 | 2.2 (active) | 2.02 (active) | 0.988 | 1.01 | 0.878 | 0.962 | 0.972 | 0.997 | 0.972 | 1.07 | 1.27 | 0.98 | 1.23 | 1.59 | 1.01 | 1.35 | 1.89 | 1.09 | 1.65 | 1.93 | 1.27 | 2.3 (active) | 2.45 (active) |
| CCOC(=O)C1=C(N)Oc2ccc(Br)cc2C1C(C#N)C(=O)OCC (stereo not given) | 0.931 | 0.915 | 0.892 | 0.944 | 0.948 | 0.975 | 0.954 | 0.967 | 0.968 | 0.946 | 0.93 | 0.927 | 0.923 | 0.902 | 0.875 | 1.01 | 1.05 | 1.06 | 0.97 | 0.991 | 1.01 | 0.944 | 0.944 | 0.948 | 0.96 | 0.957 | 0.957 |
| Nc1cccc2c1C(=O)N(C1CCC(=O)NC1=O)C2=O (stereo not given) [Pomalidomide] | 1 | 0.988 | 0.953 | 1.01 | 1.01 | 0.952 | 1.03 | 1.04 | 0.984 | 0.992 | 0.996 | 0.983 | 1.01 | 0.998 | 0.985 | 1.01 | 1.02 | 1 | 0.981 | 0.995 | 0.992 | 1.04 | 1.01 | 0.983 | 1.01 | 0.968 | 0.96 |
| CC1(C)CC[C@]2(NC(=O)C(C)(F)F)CC[C@]3(C)[C@H](C(=O)C=C4[C@@]5(C)C=C(C#N)C(=O)C(C)(C)[C@@H]5CC[C@]43C)[C@@H]2C1 [Omaveloxolone] | 0.972 | 0.97 | 1 | 0.98 | 0.952 | 0.762 | 2.13 (active) | 2.33 (active) | 1.56 | 0.94 | 0.95 | 0.898 | 0.971 | 1 | 0.946 | 1.11 | 1.34 | 1.34 | 0.94 | 0.94 | 0.966 | 0.943 | 0.997 | 1.1 | 1.23 | 2.12 (active) | 2.24 (active) |
| FC(F)(F)c1ccc(CNc2ccc(Cc3c[nH]c4ncc(Cl)cc34)cn2)cn1 [Pexidartinib] | 1.01 | 1 | 0.979 | 0.99 | 1 | 0.967 | 0.964 | 0.989 | 0.967 | 0.99 | 0.998 | 0.956 | 1 | 1 | 1.03 | 1.04 | 1.12 | 1.2 | 1.01 | 1 | 1.01 | 1.07 | 1.17 | 1.21 | 1.09 | 1.41 | 1.74 |
